The values that follow come from PubChem BioAssay (Tox21).

Several values for one entry are separate records, joined by “and”; a condition that tells them apart may be missing. Equal values may be shown once. Results filed as inconclusive are left out. Some compounds were tested as several samples or in several runs, with calls that do not always agree. Activity calls are given as the source filed them. Calls follow the shape of the full dose curve.

The target of test [1] is Acetylcholinesterase (Homo sapiens) (UniProt P22303). Put plainly: Acetylcholinesterase (AChE) small molecule antagonists: colormetric cell-based qHTS assay (AID 1347395). Also: nearly all actives have a fitted effect of over 30% in size. Also: potency is read from the fitted curve at half-maximal effect. The procedure, abridged:
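Colorimetric readout: DTNB quantifies thiocholine from acetylthiocholine hydrolysed by endogenous AChE of SH-SY5Y cells (2,000/well, plated overnight). Compound pretreatment 30 min, substrate incubation 90 min, both 37 C.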

Test [2] shares this target. Put plainly: Acetylcholinesterase (AChE) small molecule antagonists: enzyme-based qHTS assay (AID 1347397). Also: nearly all actives have a fitted effect of over 55% in size. Also: potency is read from the fitted curve at half-maximal effect. Conditions: Potency: AChE enzyme activity inhibition; outcome: AChE enzyme activity inhibition. The procedure, abridged: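 Tox21 library chemicals are tested in qHTS format against recombinant human AChE. The enzyme, dispensed at 50 mU/mL, sits with compound for 30 min at room temperature. A DTNB–acetylthiocholine cocktail follows, and colour is read after 10 min.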
A general note: qHTS replaces the single test concentration by a dilution series.

Test [3] shares this target. In words: Acetylcholinesterase (AChE) small molecule antagonists: fluorescence cell-based qHTS assay (AID 1347398). Also: nearly all actives have a fitted effect of over 50% in size. Also: potency is read from the fitted curve at half-maximal effect. Conditions: Potency: AChE activity; outcome: AChE activity. In a few lines:
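Cellular AChE inhibition: SH-SY5Y cells treated with test chemical for 30 min at 37 C, then acetylthiocholine hydrolysis followed over 40 min at room temperature via thiocholine-reactive Thiolite Green fluorescence (490/520 nm).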

The target is the same in test [4]. In words: Acetylcholinesterase (AChE) small molecule antagonists: enzyme-based qHTS assay with human liver microsomes (AID 1347399). Also: nearly all actives have a fitted effect of over 60% in size. Particulars: Potency: qHTS inhibition; outcome: qHTS inhibition. In a few lines: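 Recombinant human AChE (50 mU/mL in the enzyme mix) and human liver microsomes (0.25 mg/mL final) were preincubated with compound and NADPH (0.25 mg/mL final) for 30 min at 37 C. Acetylthiocholine/DTNB was then added; thiocholine was read colorimetrically after 10 min at room temperature.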

Chain of Acetylcholinesterase (Homo sapiens) (P22303 whole entry, looked up): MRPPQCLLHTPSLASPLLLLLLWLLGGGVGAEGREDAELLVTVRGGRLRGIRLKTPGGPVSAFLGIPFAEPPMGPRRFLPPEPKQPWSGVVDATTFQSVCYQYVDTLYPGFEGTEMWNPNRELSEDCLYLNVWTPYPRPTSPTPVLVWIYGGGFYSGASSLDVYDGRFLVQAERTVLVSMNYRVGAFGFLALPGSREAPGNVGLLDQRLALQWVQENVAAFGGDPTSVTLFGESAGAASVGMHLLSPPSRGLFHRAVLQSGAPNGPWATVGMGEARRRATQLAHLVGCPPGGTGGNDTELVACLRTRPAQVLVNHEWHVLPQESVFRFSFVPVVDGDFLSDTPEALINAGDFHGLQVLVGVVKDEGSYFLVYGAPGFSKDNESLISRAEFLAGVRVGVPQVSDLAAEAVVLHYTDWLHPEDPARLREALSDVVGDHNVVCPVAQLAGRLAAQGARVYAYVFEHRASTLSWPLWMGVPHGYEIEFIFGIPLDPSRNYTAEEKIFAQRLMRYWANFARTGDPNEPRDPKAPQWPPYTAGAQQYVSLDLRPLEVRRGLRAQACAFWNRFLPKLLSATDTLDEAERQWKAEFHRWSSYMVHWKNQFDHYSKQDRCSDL

In the case of `CC(C)=CC(=O)C=C(C)C`, the Potency entry in test [1], in test [2], in test [3] and in test [4] was “inactive” each time.

As for `COc1cc2c(cc1OC)CN(C(=O)[C@H](C)N[C@@H](CCc1ccccc1)C(=O)O)[C@H](C(=O)O)C2`, the Potency result in test [1], in test [2], in test [3] and in test [4] was “inactive” each time.

Consider `O=C(OCc1ccccc1)c1ccc(O)cc1`, for which the Potency result in test [1], in test [2], in test [3] and in test [4] was “inactive” each time.

On to `O=[N+]([O-])c1ccc2c(c1)Cc1ccccc1-2`, for which the Potency entry in test [1], in test [2] and in test [4] was “inactive” each time. In test [3], the Potency is 39.9 µM (active) and inactive.

Regarding `O=C1O[C@@H]2[C@@H](O)[C@H](O)O[C@@H]2[C@H]1O`, the Potency entry in test [1], in test [2], in test [3] and in test [4] was “inactive” throughout.

As for `O=C(O)CCCCCCCCCCC(=O)O`, the Potency result in test [1], in test [2], in test [3] and in test [4] was “inactive” throughout.

`CC(C)OC(=O)c1ccccc1`: the Potency entry in test [1], in test [2], in test [3] and in test [4] was “inactive” each time.

As to `Cc1oc(-c2ccccc2)nc1CCOc1cccc2c1ccn2CCC(=O)O`, the Potency entry in test [1], in test [2], in test [3] and in test [4] was “inactive” each time.

For `OCCOCCOCCOCCO`, the Potency entry in test [1], in test [2], in test [3] and in test [4] was “inactive” each time.

With `OCC(O)[C@@H](O)[C@H](O)[C@H](O)CO[C@H]1O[C@H](CO)[C@@H](O)[C@H](O)[C@H]1O` (stereo not given in full), the Potency result in test [1], in test [2], in test [3] and in test [4] was “inactive” throughout.

For `CC1=C(C)S(=O)(=O)CCS1(=O)=O`, the Potency entry in test [1], in test [2], in test [3] and in test [4] was “inactive” throughout.

With `C1COCCO1`, the Potency entry in test [1], in test [2], in test [3] and in test [4] was “inactive” throughout.

Turning to `O=C(O)CCCC[P+](c1ccccc1)(c1ccccc1)c1ccccc1`, the Potency result in test [1], in test [2], in test [3] and in test [4] was “inactive” throughout.

Turning to `CCCCCCCC/C=C\CCCCCCCC(=O)OC(CO)CO`, the Potency entry in test [1], in test [2], in test [3] and in test [4] was “inactive” in each case.

Turning to `CNc1ncnc2nc[nH]c12`, the Potency entry in test [1], in test [2], in test [3] and in test [4] was “inactive” in each case.

In the case of `O=[N+]([O-])c1ccc(/C=N\O)o1`, the Potency entry in test [1], in test [2], in test [3] and in test [4] was “inactive” each time.

In the case of `CCCCCCCCCCCCc1ccc(O)cc1`, the Potency result in test [1], in test [3] and in test [4] was “inactive” throughout. Further, the Potency in test [2] is 63.3 µM (active).

For the molecule `CC(C)C(=O)OC(=O)C(C)C`, the Potency result in test [1], in test [2], in test [3] and in test [4] was “inactive” each time.

Regarding `O=C(O)c1ccc2cc(C(=O)O)ccc2c1`, the Potency entry in test [1], in test [2], in test [3] and in test [4] was “inactive” throughout.

With `C=C1C2CCC(C2)C1(C)C` (stereo not given), the Potency entry in test [1], in test [2], in test [3] and in test [4] was “inactive” in each case.

For the molecule `Oc1ccc2ccccc2c1N=Nc1ccccc1`, the Potency result in test [1], in test [2], in test [3] and in test [4] was “inactive” in each case.

Regarding `Cc1ccc([N+](=O)[O-])c(N)c1`, the Potency result in test [1], in test [2], in test [3] and in test [4] was “inactive” throughout.

With `Cn1c(=O)c2c(ncn2CC2OCCO2)n(C)c1=O`, the Potency result in test [1], in test [2], in test [3] and in test [4] was “inactive” each time.

`CN1C(C(=O)Nc2ccccn2)=C(O)c2ccccc2S1(=O)=O`: the Potency result in test [1], in test [2], in test [3] and in test [4] was “inactive” throughout.

With `O=Cc1ccc([N+](=O)[O-])cc1`, the Potency entry in test [1], in test [2], in test [3] and in test [4] was “inactive” in each case.

With `CCCCCSCCCCC`, the Potency result in test [1], in test [2], in test [3] and in test [4] was “inactive” in each case.

Regarding `CC(C)=CCOC(=O)c1ccccc1`, the Potency entry in test [1], in test [2], in test [3] and in test [4] was “inactive” throughout.

Take `CCc1ccc(C)cc1`: the Potency result in test [1], in test [2], in test [3] and in test [4] was “inactive” throughout.

As to `COc1ccc(Br)c(C)c1`, the Potency result in test [1], in test [2], in test [3] and in test [4] was “inactive” throughout.

Turning to `c1ccc2c(c1)CCc1ccccc1N2`, the Potency result in test [1], in test [2], in test [3] and in test [4] was “inactive” each time.

In the case of `CS(=O)(=O)CCNCc1ccc(-c2ccc3ncnc(Nc4ccc(OCc5cccc(F)c5)c(Cl)c4)c3c2)o1`, the Potency result in test [1], in test [2], in test [3] and in test [4] was “inactive” in each case.

For the molecule `C=COCCOCCOC=C`, the Potency entry in test [1], in test [2], in test [3] and in test [4] was “inactive” throughout.

Turning to `CC(=O)C(C)C`, the Potency entry in test [1], in test [2], in test [3] and in test [4] was “inactive” each time.

On to `CCCCCCCCCCC`, for which the Potency result in test [1], in test [2], in test [3] and in test [4] was “inactive” throughout.

Consider `c1cc(CN2CCCCC2)cc(OCCCNc2nc3ccccc3s2)c1`, for which the Potency is 15.5 µM (active) in test [1], 27.5 µM (active) in test [2] and 13.8 µM (active) in test [3]. Besides, the Potency result in test [4] was “inactive”.

Turning to `CCO[Si](CC(C)C)(OCC)OCC`, the Potency result in test [1], in test [2], in test [3] and in test [4] was “inactive” throughout.

Regarding `c1ccc2[nH]cnc2c1`, the Potency entry in test [1], in test [2], in test [3] and in test [4] was “inactive” in each case.

For `C=C1C(C)(C)[C@@]2(Cl)C(Cl)[C@]1(Cl)C(Cl)(Cl)C2(Cl)Cl` (stereo not given in full), the Potency entry in test [1], in test [2], in test [3] and in test [4] was “inactive” in each case.

As to `Cc1c(O)cccc1O`, the Potency result in test [1], in test [2], in test [3] and in test [4] was “inactive” in each case.

As to `OCC1CCCO1` (stereo not given), the Potency entry in test [1], in test [2], in test [3] and in test [4] was “inactive” throughout.

Consider `CCCCCCC(CO)CCCC` (stereo not given), for which the Potency result in test [1], in test [2], in test [3] and in test [4] was “inactive” in each case.

For `O=C1CCCCCN1SSN1CCCCCC1=O`, the Potency result in test [1], in test [2], in test [3] and in test [4] was “inactive” throughout.

For the molecule `NCC1CCC(C(=O)Oc2ccc(CCC(=O)O)cc2)CC1` (stereo not given), the Potency result in test [1], in test [2], in test [3] and in test [4] was “inactive” in each case.

Regarding `COC1CCC=CO1` (stereo not given), the Potency result in test [1], in test [2], in test [3] and in test [4] was “inactive” each time.

Take `O=Cc1c(Cl)cccc1Cl`: the Potency entry in test [1], in test [2], in test [3] and in test [4] was “inactive” each time.

For `CC(=O)c1ccccn1`, the Potency entry in test [1], in test [2], in test [3] and in test [4] was “inactive” each time.

Take `Oc1cc(O)c2c(c1)O[C@H](c1ccc(O)c(O)c1)[C@H](O)C2`: the Potency entry in test [1], in test [2], in test [3] and in test [4] was “inactive” in each case.

Consider `O=c1[nH]sc2cc(Cl)ccc12`, for which the Potency result in test [1], in test [2], in test [3] and in test [4] was “inactive” throughout.

Take `CO[Si](OC)(OC)c1ccccc1`: the Potency entry in test [1], in test [2], in test [3] and in test [4] was “inactive” each time.

Take `CN(C)/N=N/c1nc[nH]c1C(N)=O`: the Potency entry in test [1], in test [2], in test [3] and in test [4] was “inactive” each time.

Consider `CC1(C)NC(=O)NC1=O`, for which the Potency result in test [1], in test [2], in test [3] and in test [4] was “inactive” throughout.

Regarding `N#CCC(=O)NN`, the Potency result in test [1], in test [2], in test [3] and in test [4] was “inactive” throughout.

Consider `O=C1Nc2cc(Cl)ccc2Oc2ccccc21`, for which the Potency entry in test [1], in test [2], in test [3] and in test [4] was “inactive” throughout.

For the molecule `COc1cccc(CCc2ccccc2OCC(CN(C)C)OC(=O)CCC(=O)O)c1` (stereo not given), the Potency result in test [1], in test [2], in test [3] and in test [4] was “inactive” throughout.

As to `O=C(O)c1cc(Cl)cc(Cl)c1`, the Potency entry in test [1], in test [2], in test [3] and in test [4] was “inactive” throughout.

`CCCCOCCOCCOCCOCCO`: the Potency entry in test [1], in test [2], in test [3] and in test [4] was “inactive” throughout.

Take `O=S1(=O)OC(c2ccc(O)cc2)(c2ccc(O)cc2)c2ccccc21`: the Potency result in test [1], in test [2], in test [3] and in test [4] was “inactive” in each case.

Regarding `Cc1cc2nc3c(=O)[nH]c(=O)nc-3n(C[C@H](O)[C@H](O)[C@H](O)CO)c2cc1C`, the Potency in test [1] was 35.2 µM (active) and 33 µM (active). The Potency entry in test [2], in test [3] and in test [4] was “inactive” each time.

Take `Cc1c(Cn2ccnc2)c2ccccc2n1CCC(=O)O`: the Potency entry in test [1], in test [2], in test [3] and in test [4] was “inactive” throughout.

For the molecule `COc1ccccc1N1CCN(CC(O)COc2cccc3ccccc23)CC1` (stereo not given), the Potency entry in test [1], in test [2], in test [3] and in test [4] was “inactive” throughout.
